In PubChem BioAssay AID1006 (Sanford-Burnham Center for Chemical Genomics, 2008):
Hit rate of the full screen: of about 200,000 compounds, about 3,000 (1.5%) were called active.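 Rule for the calls: active = inhibition above about 50% when tested at 10 µM (limit read from the data); inactive = the rest.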 The list comes from a sample in which actives are over-represented; it also holds similar structures and randomly drawn compounds.

These molecules were tested against Luciferin 4-monooxygenase (Photinus pyralis) (UniProt P08659) (assay: inhibition of purified FLuc reporter enzyme – biochemical, luminescence, ATPLite, artefact control for luciferase-based inhibitor screens, primary screen (AID 1006)). Conditions: ATPLite firefly luciferase biochemical luminescence, 10 min; at 10 µM; active compounds read high.
Luciferin 4-monooxygenase (Photinus pyralis), sequence (P08659 whole entry, looked up): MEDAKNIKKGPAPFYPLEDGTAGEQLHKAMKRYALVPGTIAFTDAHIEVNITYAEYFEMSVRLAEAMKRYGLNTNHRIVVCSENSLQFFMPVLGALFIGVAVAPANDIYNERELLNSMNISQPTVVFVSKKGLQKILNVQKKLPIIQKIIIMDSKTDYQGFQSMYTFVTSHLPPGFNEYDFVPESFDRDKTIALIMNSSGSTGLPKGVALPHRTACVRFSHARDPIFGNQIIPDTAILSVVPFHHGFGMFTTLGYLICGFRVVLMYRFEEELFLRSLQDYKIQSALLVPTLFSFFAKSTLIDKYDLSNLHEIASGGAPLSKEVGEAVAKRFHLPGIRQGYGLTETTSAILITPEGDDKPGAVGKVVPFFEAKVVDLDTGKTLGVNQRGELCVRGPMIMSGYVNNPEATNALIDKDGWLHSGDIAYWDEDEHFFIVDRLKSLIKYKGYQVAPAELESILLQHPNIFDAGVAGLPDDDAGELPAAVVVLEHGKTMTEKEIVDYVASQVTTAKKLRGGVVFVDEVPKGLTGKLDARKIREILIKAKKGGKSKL

inhibition, active:
COc1ccc(C(=O)/C=C/Nc2ccccn2)cc1 92.4%
Cc1cc(OC(=O)c2ccccc2Cl)ccc1N1C(=O)CCC1=O 69%
CN(c1ccc2nc3ccccc3c(=O)n2n1)C1CCCCC1 96.2%
CN(c1cccc(NC(=O)Nc2ccc(Cl)cc2)c1)S(C)(=O)=O 50.6%
Cc1cc(/C=N/NC(=O)c2cccnc2)c(C)n1CC(C)C 63.5%
O=C(CSC(=S)N1CCOCC1)c1ccccc1 72.6%
NC(=O)Cc1ccc2sc(-c3ccccc3)nc2c1 65.2%
COc1ccc(Nc2ncc(F)c(N3CCOCC3)n2)cc1 75.2%
Cc1cc(C(=O)COC(=O)C2CC2)c(C)n1-c1ccc(F)cc1 95%
Cc1ccc(OC(=O)c2cc3ccccc3o2)cc1 73.3%
c1ccc(-c2noc(-c3cccs3)n2)nc1 71.2%
COc1ccc(-c2nc(-c3ccccc3)no2)c(OC)c1 85.4%
COc1cc(SC)ccc1C(=O)Nc1cc(C)ccn1 80.7%
O=C1/C(=C/c2cccs2)CCc2ccccc21 76%

inhibition, inactive:
COc1cc(COCC(O)CN2CCN(Cc3ccc4c(c3)OCO4)CC2)cc(OC)c1OC (stereo unspecified) -5%
CCOc1ccc2nc(SC(CC)C(=O)Nc3cc(C)on3)sc2c1 (stereo unspecified) -3.8%
CCCC(=O)N=c1sc2cccc(F)c2n1C 7%
c1ccc(-c2cn3cccnc3n2)cc1 2.6%
Cc1ccc(CN2C(=O)N/C(=C/c3cc(C)n(-c4ccccn4)c3C)C2=O)cc1 1.2%
COc1ccccc1-c1noc(CSc2nc(C)cc(=O)[nH]2)n1 -0.3%
CCOc1ccc(-n2cnnn2)cc1S(=O)(=O)N1CCC(C)CC1C (stereo unspecified) -3.6%
Cc1ccc(NC(=O)C2(N3CCC3=O)CCCCC2)cc1 -9%
Cc1ccc(SCCC(=O)NC(C(C)C)C(C)C)cc1 -8.1%
O=C(O)Cc1sc(-c2ccc(C(=O)O)cc2)nc1-c1ccccc1 -4.9%
O=C(/C=C/c1ccc2c(c1)OCO2)NCc1cn2cc(Cl)ccc2n1 5.7%
O=C(CSc1ccccc1)Nc1ccc(C(=O)Nc2cccc(O)c2)cc1 1.9%
Cc1ccc(CN2CCN(Cc3cn(C)nc3-c3ccccc3)CC2CCO)o1 (stereo unspecified) -4.5%
O=C(OC1CCOC1=O)c1cccc(S(=O)(=O)Nc2ccc(F)cc2)c1 (stereo unspecified) -4.8%
COc1ccc(C(=O)NCC(=O)N/N=C/c2ccc([N+](=O)[O-])s2)cc1OC 2.8%
CCOC(=O)c1c(C)[nH]c2c1-c1ccccc1C(=O)C2=O -5.3%
Cc1cc(C(=O)Cn2cnc3cc([N+](=O)[O-])ccc3c2=O)c(C)n1CC1CCCO1 (stereo unspecified) 1.6%
CCOc1ccc(C(=O)Nc2cccc(-c3ccc4nncn4n3)c2)cc1 37.7%
Cc1ccc(NC(=O)c2cccs2)cc1S(=O)(=O)N(C)C 15.2%
CC(C)N(Cc1ccccc1)C(=O)COC(=O)c1cnccn1 -3.5%
O=C(CCCN1C(=O)/C(=C/c2ccco2)SC1=S)Nc1ccccc1 -3.2%
COc1ccc(C2=NOC3(CC(=O)N(c4ccc(C)cc4)C3=O)C2)cc1 (stereo unspecified) -1.7%
CCC(C)(NC(=O)c1ccccn1)C(=O)NC1CCCCC1 (stereo unspecified) -4.6%
COc1ccc(N=Cc2c(O)[nH]c3ccccc23)cc1OC 6%
COc1ccc(OC)c(/C=C/C(=O)OCC(=O)Nc2ccc3c(c2)OCCO3)c1 0.6%
Cc1cc(C(=O)CCl)c(C)n1CC1COc2ccccc2O1 (stereo unspecified) -0.3%
COc1cccc(CC2(CO)CCCN(Cc3nc(-c4cccs4)oc3C)C2)c1 (stereo unspecified) -8.7%
C=CCNc1scc(-c2ccccc2)[n+]1CC=C -5.9%
COc1cccc2sc(NNC(=O)c3nc4ccccc4s3)nc12 -1.8%
CCC1C=C(c2ccccc2)C=CN=C1N(CC)CC (stereo unspecified) -5%
CCN(CC)c1ccc(C(=O)N/N=C/c2ccc(N3CCOCC3)cc2)cc1 -7%
O=C1NC(c2ccccc2)CCC1(Cl)Cl (stereo unspecified) -1.3%
O=C(CCN1CCN(C/C=C/c2ccccc2)CC1)Nc1cccc(F)c1 -5.5%
Cc1ccc(SCCC(=O)Nc2cc(C)on2)cc1 -4.4%
Cc1noc(C)c1S(=O)(=O)N(C)Cc1ccccc1 -6.5%
CCOC(=O)CSc1nnc(-c2ccncc2)o1 0.6%
CCCC(=O)Nc1ccc(C(=O)N/N=C/c2ccc[nH]2)cc1 -1.8%
O=[N+]([O-])c1ccc2c(c1)C(N1CCOCC1)/C(=C/C1(O)CCCCC1)O2 (stereo unspecified) 0.2%
COc1ccccc1/C=C/C1=NC(=C\N(C)C)/C(=O)O1 0.6%
Cc1cc(C)nc(SCC(=O)N(C)C)n1 -4.6%
CCCCNC(=O)N1CCN(S(C)(=O)=O)CC1 -1.2%
COc1cccc(-c2cc(C(=O)N/N=C/c3ccc(OC)c(COC(C)=O)c3)c3ccccc3n2)c1 -1.7%
COc1ccc(-n2c(=S)[nH]c3sc4c(c3c2=O)CCc2ccccc2-4)cc1 4.5%
CCCCn1c(=O)c(C(C)=O)c(O)c2ccccc21 -1.3%
C=CCN(CC=C)C(=O)CN1C(=O)c2ccccc2C1=O -5%
Cc1cc(F)ccc1S(=O)(=O)N1CCCOC1CNC(=O)C(=O)NCCC1=CCCCC1 (stereo unspecified) -3.9%
CCN(CC)c1ccc2oc(=O)c(C)nc2c1 -3%
CCOC(=O)CSc1nnc(-c2ccc([N+](=O)[O-])cc2)o1 3%
Cc1ccnc(NC(=O)c2ccoc2C)c1 18.1%
O=C(/C=C\NCC(=O)c1ccccc1)c1ccccc1 14.5%
CC(C)N(Cc1nc(-c2ccc3c(c2)OCO3)no1)CC1CCC(=O)N1 (stereo unspecified) -8.8%
O=C(/C=C/c1ccccc1)c1ccoc1 14%
